Test results reported in PubChem BioAssay.
Active and inactive are the calls of the source. How the calls were made is not given here.

Assay: inhibitors of Cryptococcus chitosan production, flow cytometry, Cibacron Brilliant Red staining (AID 1347148);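 further: compound exposure lasted three days at 37 degrees C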
Details: Cryptococcus neoformans chitosan, hits give low values; at 10 µM unless noted

Row | Structure (SMILES) | fold fluorescence
1 | CCCCC[C@H](O)c1cccc(OCc2ccc3ccccc3n2)c1 | 5.53 (inactive)
2 | CC(/C=C/C(=O)NO)=C\[C@H](C)C(=O)c1ccc(N(C)C)cc1 | 17.7 [at 165.4 µM] (inactive)
3 | CCCCC[C@@H](O)/C=C/[C@H]1[C@@H](C/C=C\CCCC(=O)O)[C@H](O)C[C@@H]1O | 4.83 (inactive)
4 | Nc1ncnc2c1ncn2[C@@H]1CCCO1 | 2.55 [at 243.6 µM] (inactive)
5 | CCCCC[C@@H](O)/C=C/[C@H]1[C@H](C/C=C\CCCC(=O)O)[C@H](O)C[C@H]1O | 4.85 (inactive)
6 | CCCCC[C@@H](O)/C=C/[C@H]1[C@H](CCCCCCC(=O)O)[C@H](O)C[C@@H]1O | 3.58 (inactive)
7 | C[S@](=O)c1ccc(-c2nc(-c3ccc(F)cc3)c(-c3ccncc3)[nH]2)cc1 | 8.78 [at 132.5 µM] (inactive)
8 | COc1ccc(CCN(C)CCC[C@@](C#N)(c2ccc(OC)c(OC)c2)C(C)C)cc1OC | 7.65 [at 110 µM] (inactive)
9 | COC1=C2C[C@H](C)C[C@@H](OC)[C@@H](O)[C@H](C)/C=C(\C)[C@@H](OC(N)=O)[C@H](OC)/C=C\C=C(/C)C(=O)NC(=CC1=O)C2=O | 25.2 [at 89.2 µM] (inactive)
10 | CCCCCCCCCCCCCCCCOC[C@@H](COP(=O)([O-])OCC[N+](C)(C)C)OC(=O)NC | 5.1 (inactive)
